# Measured values: PubChem BioAssay AID376 (PDSP, 2006)
# Screen size: about 2,000 compounds; about 250 (12%) were called active. This excerpt belongs to a sample that is enriched for actives. Values without a mark were called inactive. No stated cut-off is given here; in the data, active means hERG blockade below about -20% or above about 20%; inactive means in between.
# Target: Voltage-gated inwardly rectifying potassium channel KCNH2 (Homo sapiens) (UniProt Q12809)
# Test: KCNH2 potassium channel function modulators, cell-based (AID 376);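 further: 0% = buffer alone and 100% = reference blocker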
# Conditions: hERG-expressing cells, channel activity single-concentration screen; concentration not given here
# Chain of Voltage-gated inwardly rectifying potassium channel KCNH2 (Homo sapiens) (Q12809 whole entry, looked up): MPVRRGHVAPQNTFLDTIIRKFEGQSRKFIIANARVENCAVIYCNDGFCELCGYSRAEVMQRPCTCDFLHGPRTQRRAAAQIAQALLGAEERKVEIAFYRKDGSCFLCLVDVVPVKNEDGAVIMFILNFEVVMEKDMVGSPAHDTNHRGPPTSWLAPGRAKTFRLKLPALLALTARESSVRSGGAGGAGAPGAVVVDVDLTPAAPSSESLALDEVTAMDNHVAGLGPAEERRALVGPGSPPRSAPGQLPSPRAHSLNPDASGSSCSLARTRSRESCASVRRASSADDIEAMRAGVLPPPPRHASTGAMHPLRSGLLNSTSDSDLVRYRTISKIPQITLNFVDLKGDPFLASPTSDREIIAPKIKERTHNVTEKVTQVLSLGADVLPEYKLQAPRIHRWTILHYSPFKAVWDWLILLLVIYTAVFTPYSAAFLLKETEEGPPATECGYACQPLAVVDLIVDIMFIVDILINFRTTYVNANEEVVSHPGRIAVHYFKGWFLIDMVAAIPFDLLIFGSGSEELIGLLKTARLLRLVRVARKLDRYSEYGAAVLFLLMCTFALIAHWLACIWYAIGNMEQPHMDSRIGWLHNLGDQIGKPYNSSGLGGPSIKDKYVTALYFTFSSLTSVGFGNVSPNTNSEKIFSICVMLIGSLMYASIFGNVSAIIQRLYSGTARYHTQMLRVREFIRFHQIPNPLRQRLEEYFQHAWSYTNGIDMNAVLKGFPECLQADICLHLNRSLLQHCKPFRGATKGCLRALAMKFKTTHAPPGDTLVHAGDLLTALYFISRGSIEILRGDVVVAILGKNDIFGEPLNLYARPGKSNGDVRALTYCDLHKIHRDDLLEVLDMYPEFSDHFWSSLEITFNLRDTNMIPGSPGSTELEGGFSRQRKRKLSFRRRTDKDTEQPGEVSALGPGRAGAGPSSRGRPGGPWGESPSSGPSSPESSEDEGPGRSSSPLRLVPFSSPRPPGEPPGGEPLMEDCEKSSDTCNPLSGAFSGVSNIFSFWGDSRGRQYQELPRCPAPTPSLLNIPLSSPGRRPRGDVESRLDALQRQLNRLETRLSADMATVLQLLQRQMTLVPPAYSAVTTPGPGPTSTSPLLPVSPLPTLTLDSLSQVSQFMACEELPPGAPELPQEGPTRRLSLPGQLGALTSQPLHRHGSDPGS
row,SMILES,hERG blockade
1,CN1CCC(CN2c3ccccc3Sc3ccccc32)C1 (stereo not drawn),42.9% (active)
2,O=C(O)c1ccc(Nc2ccnc3cc(Cl)ccc23)cc1O,-3.15%
3,NC(N)=NN=Cc1ccc(C2CCNCC2)cc1,6.62%
4,O=C(O)C1CCCCC1c1c2ccc(=O)c(O)c-2oc2c(O)c(O)ccc12 (stereo not drawn),-2.68%
5,COC(=O)c1cc(-c2ccc3ccccc3c2)[nH]c(=O)c1C#N,2.57%
6,Clc1ccc(CSCCc2ccncc2)cc1Cl,14.8%
7,CN(C)CCCN1c2ccccc2C(C)(C)c2ccccc21,34.9% (active)
8,CC1CC(C)(C)CC(OCCN2CCCCC2)(c2ccccc2)C1 (stereo not drawn),21.3% (active)
9,Nc1nc(N)c2nn(-c3ccc(C(=O)O)cc3)nc2n1,14.6%
10,NC(Cc1cccnn1)C(=O)O (stereo not drawn),5.87%
11,CCN(CC)CC(O)c1ccc2ccc3ccccc3c2c1 (stereo not drawn),-73.4% (active)
12,Cc1ccc(NC(=O)c2ccccc2C(=O)O)cc1C,0.447%
13,Cc1ccc(S(=O)(=O)NC(CN)C(=O)O)cc1 (stereo not drawn),4.41%
14,Cc1cc(CN2CCCCC2)c(O)c(CN2CCCCC2)c1,8.76%
15,CC(CCC(=O)O)C1CCC2C3CCC4CC(O)CCC4(C)C3CCC12C (stereo not drawn),5.62%
16,[Cu+2].[NH-]C(CC(=O)O)C(=O)O.[NH-]C(CC(=O)O)C(=O)O (stereo not drawn),16.8%
17,Cc1ccc2ccccc2c1CSc1nc(N)nc2c1ncn2CC(C)C,13.9%
18,Cc1ccc(NC(c2ccccc2)c2ccc3cccnc3c2O)cc1 (stereo not drawn),-7.23%
19,CC1(C)SC2C(NC(=O)Cc3ccccc3)C(=O)N2C1C(=O)O (stereo not drawn),1.04%
20,c1ccc(CN2CCC3(CC2)SSC2(CCN(Cc4ccccc4)CC2)SS3)cc1,1.07%
21,NC(=O)NOCC1NC(=O)NC1=O (stereo not drawn),-12%
22,Cc1cc(Cl)nc(NC(=O)CSc2ccc(Cl)cc2)n1,-7.4%
23,NCC(O)CSCc1ccc(Cl)cc1 (stereo not drawn),-14.3%

row,SMILES,hERG blockade
1,O=C1CCC(c2ccccc2)=NN1c1nc2ccccc2s1,-9.74%
2,S=C(CSc1ccccc1)Nc1cccc2ccccc12,-7.05%
3,O=C(O)CCC(=O)c1ccc[nH]1,1.12%
4,C=CCSc1nc2ccccc2c(=O)n1Cc1ccco1,3.62%
5,OC(CC1CCCCN1)c1ccc2c(c1)oc1ccccc12 (stereo not drawn),4.42%
6,Cc1nc(N)nc2ccccc12,1.82%
7,O=C(O)c1c(-c2c3ccc(=O)cc-3oc3cc(O)ccc23)cc2ccccc2c1-c1ccccc1,11.7%
8,CN(CCC(=O)O)S(=O)(=O)c1ccccc1,-22% (active)
9,COc1ccc(CC2C(=O)NC(C)C(=O)N(C)C3Cc4ccc(cc4)Oc4cc(ccc4O)CC(C(=O)NC(C)C(=O)NC(C)C(=O)N2C)N(C)C3=O)cc1 (stereo not drawn),4.92%
10,NCC1OC(n2cnc3c(=O)[nH]c(N)nc32)C(O)C1O (stereo not drawn),5.66%
11,CS(=O)(=O)N(CC(=O)O)Cc1ccccc1,12.2%
12,CN=C(N)N=C(N)Nc1cc2ccccc2c2ccccc12,-54.4% (active)
13,C[N+](C)(C)CCN(Cc1cccs1)c1ccccn1,39.5% (active)
14,CC(O)(CNS(=O)(=O)c1ccccc1)c1ccccc1 (stereo not drawn),-5.67%
15,N=C(N)c1ccc(N=Nc2c(O)ccc3c2[nH]c2ccccc23)cc1,-25.6% (active)
16,CS(=O)(=O)Nc1ccc(Nc2c3ccccc3nc3ccccc23)cc1,30.8% (active)
17,CC12CCC(=O)C=C1CCC1C2CCC2(C)C(C(=O)COS(=O)(=O)c3ccc(Br)cc3)CCC12 (stereo not drawn),17%
18,O=C(O)c1ccccc1-c1ccccc1C(=O)Nc1ccc2c(c1)Cc1cc(F)ccc1-2,-4.28%
19,O=C(O)C(Cc1ccc(O)c([N+](=O)[O-])c1)N1C(=O)c2ccccc2C1=O (stereo not drawn),-10.2%
20,Cc1ccc(N=Nc2c(O)c(S(=O)(=O)O)cc3cc(S(=O)(=O)O)ccc23)c(C)c1,2.33%
21,O=C(O)CSc1ncccc1[N+](=O)[O-],-20.2% (active)
22,O=c1[nH]c(=S)[nH]c2c1CN(CCCN1CCOCC1)CN2,3%
23,CN(CC(=O)O)CC(=O)O,9.14%

row,SMILES,hERG blockade
1,NN=C1CC(=O)NC(=O)N1,-9.37%
2,COc1ccc(C=NNC(=O)O)cc1,-2.22%
3,N=Nc1c(OC(=O)Nc2cccc(Cl)c2)[nH]c2ccccc12,1.43%
4,NC(=O)CC=CCC(N)=O,1.92%
5,O=C(CSC1=NCCN1)Nc1ccccc1,8.84%
6,O=S(=O)(O)C(CO)c1ccccc1 (stereo not drawn) (tested in a mixture with another compound),13.2%
7,CC(C)(N=NC(C)(C)C(=N)N)C(=N)N,63.7% (active)
8,COC(=O)CCC(C)C1CCC2C3CCC4CC5CCC4(C)C3(O5)C(Br)C(Br)C12C (stereo not drawn),5.42%
9,NC(N)=Nc1ccc(-c2ccc(N=C(N)N)cc2)cc1,-0.0188%
10,O=C1c2ccccc2C(=O)c2c1ccc(C(=O)O)c2-c1ccc2ccccc2c1,66.5% (active)
11,CC(=N[N-]C(=[SH+])SCc1ccccc1)c1ccccn1.[Cl][Cu],3.22%
12,O=S(=O)(CC(O)C(Cl)(Cl)Cl)NNc1ccccc1 (stereo not drawn),-8.3%
13,O=c1[nH]c2[nH]c(=S)[nH]c(=S)c2[nH]1,33.1% (active)
14,c1ccc(NCCSc2nc3ccccc3s2)cc1,-0.231%
15,CCN1CCC(O)(C(C(=O)O)c2ccccc2)CC1 (stereo not drawn),4.76%
16,C[N+](C)([O-])Cc1cc(-c2ccccc2)ccc1O,-15.8%
17,CCC12CCCN3CCc4c(n(c5ccccc45)C(=O)C1)C32 (stereo not drawn),37.7% (active)
18,COc1cc(NCCC2CCCCN2)c2ncccc2c1 (stereo not drawn),7.01%
19,Nc1ccn(C2OC(CO)C3[O][Sn]([c]4ccccc4)([c]4ccccc4)[O]C32)c(=O)n1 (stereo not drawn),9.47%
20,CSc1ccc(NC(=O)C2CCCCC2C(=O)O)cc1 (stereo not drawn),10.7%
21,CNCC(SC)c1ccc(O)c(O)c1 (stereo not drawn),11.7%
22,O=C(O)c1ccc(NS(=O)(=O)Cc2ccccc2)cc1,7.65%
